TIM10 inh – growth inhibitors of isogenic TIM10 control yeast, primary screen, counter-screen for tim10-1 yeast inhibitor project, luminescence, uHTS. S. cerevisiae TIM10 strain growth, BacTiter-Glo luminescence, 24 h. inhibition, % at 10 µM. 330,000 compounds, 1.4% hits. AID 463195, 2010;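 active = inhibition of 40% or more at the single tested concentration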;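 also: wild-type TIM10 isogenic control strain grown at permissive 25 °C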
PfHsp90 yeast 2 – growth inhibition of PfHsp90-expressing yeast, primary screen, antimalarial PfHsp90 inhibitor project, S. cerevisiae, BacTiter-Glo luminescence, single point, set 2; 310,000 compounds, 0.32% hits; BacTiter-Glo ATP, 48 h; yeast lacking PDR1 and PDR3 efflux regulators; AID 504621, 2011; inhibition, % at 9.4 µM;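 active = every replicate shows inhibition above about 80%, whatever the replicate mean, limit read from the data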;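 also: 0% = DMSO neutral controls and 100% = 20 µM radicicol positive controls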
SKKanGAS inh – S. pyogenes SKKanGAS growth inhibitors in kanamycin, primary screen, streptokinase expression inhibitor project, SKKanGAS strain, BacTiter-Glo luminescence | 6 h | inhibition, % at 7.5 µM | 300,000 compounds, 1.3% hits | AID 1662, 2009;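 active = mean replicate score, as percent of positive control median, at least 50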;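 also: strain carries kanamycin resistance gene driven by streptokinase promoter and grows in 40 µg/ml kanamycin; loss of luminescence reflects streptokinase promoter inhibition or plain growth inhibition; 0% = median of DMSO wells and 100% = positive control at its reference dose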
tim23-1 inh – growth inhibitors of tim23-1 mutant yeast, primary screen, luminescence, uHTS; S. cerevisiae tim23-1 growth, BacTiter-Glo luminescence, 24 h; inhibition, % at 20 µM; 330,000 compounds, 1.3% hits;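 active = growth inhibition of the mutant yeast at or above 50%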;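 also: temperature-sensitive mutant grown at 25 °C; plate controls were DMSO-treated mutant yeast for no effect and medium wells lacking yeast for full effect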
tim10-1 inh – growth inhibitors of tim10-1 mutant yeast, primary screen, luminescence, uHTS | S. cerevisiae tim10-1 ts strain growth, BacTiter-Glo, 24 h | inhibition, % at 20 µM | 330,000 compounds, 2.2% hits | AID 463190, 2010;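 active = inhibition of at least 40%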;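 also: mutant grown at 25 °C; 0% = DMSO wells with yeast and 100% = wells holding no yeast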
EBI2 antag – EBI2 receptor antagonists, beta-arrestin recruitment, primary screen, cell-based, luminescence, 7a,25-OHC stimulation, uHTS. G-protein coupled receptor 183 (Homo sapiens), P32249. 7a,25-OHC stimulated. inhibition, % at 5 µM. 360,000 compounds, 0.81% hits. AID 651636, 2012; in the data active = inhibition above about 38%;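 also: enzyme fragment complementation signal reports receptor beta-arrestin coupling in cells; 0% = agonist plus DMSO wells and 100% = wells without agonist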
Target sequence (P32249 whole entry, looked up, the tested form may be a part): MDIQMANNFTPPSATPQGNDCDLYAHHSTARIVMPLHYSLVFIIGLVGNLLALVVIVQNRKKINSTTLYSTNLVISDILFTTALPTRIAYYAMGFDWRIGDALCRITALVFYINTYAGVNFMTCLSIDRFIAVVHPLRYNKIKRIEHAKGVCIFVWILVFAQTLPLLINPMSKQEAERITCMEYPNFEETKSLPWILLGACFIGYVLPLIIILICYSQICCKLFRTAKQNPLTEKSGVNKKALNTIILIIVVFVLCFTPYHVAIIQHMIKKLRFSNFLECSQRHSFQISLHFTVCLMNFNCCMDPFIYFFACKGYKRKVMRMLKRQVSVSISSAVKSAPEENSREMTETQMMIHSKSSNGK
EBI2 antag conf – EBI2 antagonist hit retest, beta-arrestin, confirmation, cell-based, single concentration, luminescence, 7a,25-OHC stimulation | shares compounds with EBI2 antag | 7a,25-OHC antagonism | inhibition, % at 5 µM | 2,400 compounds, 29% hits;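 active = inhibition of at least 50%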
EBI2 agonist – EBI2 agonist activity of antagonist hits, confirmation, counter-screen for EBI2 antagonist project, cell-based, single concentration, agonist mode, luminescence; shares compounds with EBI2 antag; EBI2-expressing cells, 60 min; 0% vehicle, 100% 7α,25-dihydroxycholesterol control; activation, % at 5 µM; 2,400 tested, under 10 active;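 active = activation of at least 50%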
bGal cs – E. coli beta-galactosidase enzyme inhibition, confirmation, counter-screen for EBI2 antagonist project, biochemical, luminescence, single concentration. shares compounds with EBI2 antag. purified beta-galactosidase, luminescent Galacton Star, 15 min. inhibition, % at 5 µM. 2,400 compounds, 1% hits;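 active = replicate-average signal at least 3 plate SD below neutral wells, shown as high inhibition, flagging enzyme-inhibiting false positives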;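 also: 0% = DMSO wells with enzyme and 100% = wells lacking enzyme; higher means stronger loss of beta-gal luminescence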
An asterisk follows results filed as active; ! = a repeat was not active. The list is not random: actives were taken first. Their share in the collection is about 4.7%.

CCC(C)Sc1ccc(-c2nc3ccc(Cl)cn3c2NCc2ccccc2)cc1 (stereo not drawn) was read as TIM10 inh -4, PfHsp90 yeast 2 1, tim23-1 inh 4, tim10-1 inh -4, EBI2 antag 44*, EBI2 antag conf 28, EBI2 agonist -2 and bGal cs -14.
Screening CC1(C2CC(C(F)(F)F)n3nc(C(=O)O)cc3N2)CC1 (stereo not drawn) returned TIM10 inh 12, PfHsp90 yeast 2 12, SKKanGAS inh 4, tim23-1 inh -2, tim10-1 inh -10 and EBI2 antag -3.
CCOc1ccc(-c2nc(N)nc(C)c2-c2ccc(Cl)cc2)c(O)c1 was read as TIM10 inh 11, PfHsp90 yeast 2 -75, SKKanGAS inh 0, tim23-1 inh 33, tim10-1 inh 5, EBI2 antag 55*, EBI2 antag conf 35, EBI2 agonist 0 and bGal cs 0.
For CC1CC(C)CN(c2ncc3c(n2)CC(c2ccc(Cl)cc2)CC3=O)C1 (stereo not drawn) the results were TIM10 inh 25, PfHsp90 yeast 2 28, SKKanGAS inh 12, tim23-1 inh 25, tim10-1 inh 31, EBI2 antag 57*, EBI2 antag conf 12, EBI2 agonist -1 and bGal cs -17.
Cc1ccc(S(=O)(=O)N2CCN(C(=O)CCCOc3ccc(Cl)cc3C)CC2)cc1 was read as TIM10 inh 7, PfHsp90 yeast 2 -2, SKKanGAS inh 1, tim23-1 inh 18, tim10-1 inh 15, EBI2 antag 79*, EBI2 antag conf 44, EBI2 agonist 1 and bGal cs 2.
For COc1cc(OC)c(C=CC(=O)c2ccccc2O)c(OC)c1 the results were PfHsp90 yeast 2 9 and EBI2 antag 16.
`Cc1nc(CS(=O)(=O)c2ccc(Cl)cc2)cc(Sc2ccc(Cl)cc2)n1` gave TIM10 inh -4, PfHsp90 yeast 2 -27, SKKanGAS inh -17, tim23-1 inh 29, tim10-1 inh 38, EBI2 antag 73*, EBI2 antag conf 62*, EBI2 agonist 0 and bGal cs 11.
For COc1ccc(Nc2ccc(Nc3ccc(OC)cc3)nn2)cc1 the results were TIM10 inh 4, PfHsp90 yeast 2 3, SKKanGAS inh 0, tim23-1 inh -4, tim10-1 inh 6, EBI2 antag 69*, EBI2 antag conf 31, EBI2 agonist 1 and bGal cs -10.
For COc1ccc(-c2ccc(-c3nc4ccc(C)cn4c3NC3CCCCC3)cc2OC)cc1 the results were TIM10 inh 35, PfHsp90 yeast 2 22, SKKanGAS inh 40, tim23-1 inh 49, tim10-1 inh 35, EBI2 antag 72*, EBI2 antag conf 65*!, EBI2 agonist 0 and bGal cs -11.
CC(=O)Nc1ccc2c(COC(=O)[C@H](C)N3C(=O)C4CCCCC4C3=O)cc(=O)oc2c1 (stereo partly drawn) was read as TIM10 inh -13, PfHsp90 yeast 2 1, SKKanGAS inh -4, tim23-1 inh 3, tim10-1 inh 2 and EBI2 antag -5.
NC(=O)C1(N2CCCCC2)CCN(C(=O)c2cc(COc3c(F)cccc3F)on2)CC1 was read as EBI2 antag -2.
CCOC(=O)/C(=C\c1ccc(N2CCC(c3ccccc3)=N2)cc1)C(C)=O was read as EBI2 antag 48*, EBI2 antag conf 53*, EBI2 agonist 0 and bGal cs 3.
Cc1ccsc1C(=O)OCC(=O)N1CCc2ccccc2C1 was read as TIM10 inh 24, SKKanGAS inh -4, tim23-1 inh 14, tim10-1 inh 22 and EBI2 antag -2.
Screening CN1CCN(c2ccc(CNC(=O)c3ccco3)cc2)CC1 returned TIM10 inh 12, PfHsp90 yeast 2 10, SKKanGAS inh 4, tim23-1 inh -5, tim10-1 inh 14 and EBI2 antag -7.
`COc1ccccc1N1CCN(C(=S)NC(=O)/C=C/c2ccc(F)cc2)CC1` gave TIM10 inh 12, SKKanGAS inh -10, tim23-1 inh 34, tim10-1 inh 32, EBI2 antag 54*, EBI2 antag conf 35, EBI2 agonist 0 and bGal cs 9.
CCOC(=O)C1CCCN(C(=O)/C=C/c2ccccc2)CC1 (stereo not drawn) was read as EBI2 antag 42.
Screening CCN(CC)CCC12CC(C)OC1=Nc1ccccc1NC2=O (stereo not drawn) returned EBI2 antag -4.
`C/C(=N\NC(N)=S)c1ccc2c(c1)OCCO2` gave TIM10 inh -3, PfHsp90 yeast 2 -24, SKKanGAS inh -5, tim23-1 inh 10, tim10-1 inh 17 and EBI2 antag 3.
COc1ccccc1CNC(=O)c1c(N)n(CCCN2CCOCC2)c2nc3ccccc3nc12 was read as PfHsp90 yeast 2 15, SKKanGAS inh 30 and EBI2 antag 22.
Screening O=C(CSc1nnc(-c2ccc(O)cc2)n1Cc1ccco1)N1CCc2ccccc2C1 returned TIM10 inh 14, SKKanGAS inh -11, tim23-1 inh 22, tim10-1 inh 29, EBI2 antag 76*, EBI2 antag conf 15, EBI2 agonist 0 and bGal cs 1.
